TGFb inhibitor: blocks TGF-b signaling; HepG2 CAGA-GFP TGF-b/SMAD3 reporter, GFP fluorescence, 18 h; TGF-beta stimulated, 500 pg/mL final; Potency, µM (highest dose often 46.1 µM), without a hit: top-dose activity, negative = inhibition, most hits filed as inhibitors; 410,000 compounds, 1.2% hits; AID 588855; also: potency is read from the fitted curve at half-maximal effect; % is scaled to controls: 0 for no effect and ±100 for the full control effect; nearly all actives have a fitted effect of over 65% in size
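Per well, imaged GFP fluorescence of HEPG2 CAGA-GFP cells gives the signal; cells get compound, then TGF-beta (500 pg/mL final), 18 h at 37 degrees C; %Activity versus -TGF-beta and +DMSO controls.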
IL-1B inflam inh: blocks inflammasome-driven IL-1 beta release | THP-1 LPS/ATP IL-1B secretion, AlphaLISA, 16 h; active compounds read low | AID 743279 | 360,000 compounds, 4.7% hits | activity change, % at 57.5 µM; in the data active = activity change below about -50%; inconclusive = mostly about -30% to -49%; also: % is scaled to controls: 0 for no effect and ±100 for the full control effect
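THP-1 cells pretreated 1 hr with compounds (up to 57.5 uM final), then stimulated with LPS (250 ng/mL final) plus ATP (1.25 mM final); secreted IL-1B measured by AlphaLISA after 16 hr, decreased signal indicating inhibition.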
HepG2 viability: kills HepG2 cells in TGF-b inhibitor counter-screen. HepG2 CAGA-GFP viability, ATP luminescence, 18 h. Potency, µM (series often up to 46.1 µM), inactives show top-dose activity change, negative = cytotoxicity, most hits filed as cytotoxic. 410,000 compounds, 0.76% hits; also: potency is read from the fitted curve at half-maximal effect
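HepG2 CAGA-GFP cells (1000/well, DMEM with 1% FBS) received compound, then TGF-beta at 500 pg/mL final, and were incubated 18 hours at 37 degrees C. Viability was read by CellTiter-Glo luminescence. Media-only wells were set as complete cell-killing and DMSO as no toxicity.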
DT40 TDP1 no CPT: qHTS for Inhibitors of human tyrosyl-DNA phosphodiesterase 1 (TDP1): qHTS in cells in absence of CPT. Potency, µM (doses to about 46.2 µM), inactives show at the highest dose activity change, negative = growth inhibition, usual class: inhibitors. 420,000 compounds, 15% hits. DT40 Tdp1-/- hTDP1 cells, no CPT, ATP luminescence, 48 h; also: potency is read from the fitted curve at half-maximal effect; % is scaled to controls: 0 for no effect and ±100 for the full control effect; nearly all actives have a fitted effect of over 55% in size
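Stably hTDP1-transfected Tdp1-null chicken DT40 cells were treated with library compounds minus camptothecin and grown for at least 48 hr at 37 °C, after which cellular ATP was quantified by luminescence.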
TDP1 cell CPT: growth inhibition of DT40 Tdp1-/-;hTDP1 cells with camptothecin (screen for TDP1 inhibitors) | chicken DT40 Tdp1-/-;hTDP1 cells + 20 nM CPT, ATP luminescence, 48 h | Potency, µM (doses to about 46.2 µM), for inactives: at the top dose activity change, negative = growth inhibition, hits mostly inhibitors | 420,000 compounds, 12% hits; also: potency is read from the fitted curve at half-maximal effect; % is scaled to controls: 0 for no effect and ±100 for the full control effect; nearly all actives have a fitted effect of over 55% in size
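Chicken DT40 Tdp1-/- cells stably complemented with human TDP1 were seeded at 400 cells/well in medium containing 20 nM camptothecin, exposed to pin-transferred compounds, and grown at 37 °C for at least 48 hr. Viability was read as ATP luminescence.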
TDP1 inh: blocks human tyrosyl-DNA phosphodiesterase 1; Potency, µM (series often up to 130 µM), for inactives: at the top dose activity change, negative = inhibition, usual class: inhibitors; 350,000 compounds, 0.28% hits; recombinant TDP1, AlphaScreen DNA substrate cleavage; also: potency is read from the fitted curve at half-maximal effect; % is scaled to controls: 0 for no effect and ±100 for the full control effect; nearly all actives have a fitted effect of over 40% in size
Target sequence (Q9NUW8 whole entry, looked up): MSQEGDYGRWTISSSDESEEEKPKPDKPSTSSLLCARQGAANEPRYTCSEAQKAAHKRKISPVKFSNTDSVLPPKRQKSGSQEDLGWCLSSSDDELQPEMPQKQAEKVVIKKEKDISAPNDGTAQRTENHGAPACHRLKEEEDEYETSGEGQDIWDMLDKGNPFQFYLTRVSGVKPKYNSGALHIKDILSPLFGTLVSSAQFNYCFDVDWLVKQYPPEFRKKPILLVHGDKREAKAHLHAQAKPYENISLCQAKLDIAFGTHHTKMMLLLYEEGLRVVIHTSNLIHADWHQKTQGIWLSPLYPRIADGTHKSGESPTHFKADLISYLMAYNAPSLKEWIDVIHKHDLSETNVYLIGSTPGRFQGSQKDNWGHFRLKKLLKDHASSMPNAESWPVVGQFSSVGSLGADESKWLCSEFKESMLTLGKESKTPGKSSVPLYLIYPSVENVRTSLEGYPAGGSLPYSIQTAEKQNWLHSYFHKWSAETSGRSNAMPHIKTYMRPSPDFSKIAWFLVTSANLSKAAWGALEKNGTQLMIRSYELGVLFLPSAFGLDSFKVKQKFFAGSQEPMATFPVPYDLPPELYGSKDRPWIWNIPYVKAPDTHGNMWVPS
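E. coli-derived human Tdp1, 1 nM final. Cpd preinc 15 min RT; substrate 15 nM final, 5 min RT; AS bead mix 10 ug/ml final, 10 min RT. Signal loss = tyrosine-FITC cleavage. No-enzyme wells = max signal.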
The depositor's hits bear a star; ? = inconclusive; · = not tested or not shown. Rows were chosen to be rich in hits. Some 19% of all compounds tested hit in one or more screens of this group. Unless noted, calls follow the shape of the dose curve; as a rule, active = well fitted curve in the direction sought with a large enough effect; inconclusive = small, poorly fitted or top-dose-only effect, or another doubt; inactive = no such curve, though single readings can be large; an effect the other way counts as inactive or inconclusive.

SMILES	TGFb inhibitor	IL-1B inflam inh	HepG2 viability	DT40 TDP1 no CPT	TDP1 cell CPT	TDP1 inh
O=C(O)C(C(=O)/C=C/c1ccco1)=C1SCCS1	-24%	4	-7%	?	-15%	20µM*
Cc1ccccc1C[C@H](C(=O)O)N1C(=O)c2ccc(C(=O)O)cc2C1=O	·	·	·	·	·	9%
O=C(O)C1C2C=CC(C2)C1C(=O)N1CCc2ccccc21 (stereo not drawn)	-4%	0	0%	-9%	-5%	9%
Cn1c(C(=O)NCCc2ccccc2)cc2c(=O)n3ccccc3nc21	3%	·	1%	?	6%	-5%
CS(=O)(=O)Nc1cccc(NC(=O)c2ccc(-n3ccnc3)c3ccoc23)c1	-7%	-28	-25%	15µM*	13µM*	·
Cc1ccc([N+](=O)[O-])cc1S(=O)(=O)N(C)C	·	·	·	·	·	4%
COc1ccc(NS(=O)(=O)c2ccc(N3CCOCC3)c(NC(=O)C(C)C)c2)cc1	18%	5	2%	18µM*	16µM*	5%
COC(=O)c1ccc(C(NC(=O)OCc2ccccc2)/C(=C/[C@@H](C)C(=O)N(C)C)c2cccnc2)cc1 (stereo partly drawn)	·	·	·	·	·	5%
O=c1c2ccccc2sc2c(CO)ccc(NCCN3CCCCC3)c12	?	-101*	-10%	0.92µM*	0.41µM*	·
CCN(CC)c1ccc(S(=O)(=O)N2CCOCC2)cc1NC(=O)COC(=O)/C=C/c1ccc(C)o1	?	?	4%	10µM*	13µM*	9%
CC(C)(C)OC(=O)N1CCC(c2nnc(SCc3ccccc3)o2)CC1	-62%	·	-85%	·	·	-6%
O=C(NC(c1ccc(F)cc1)c1ccc2ccccc2n1)C1CCN(CCOc2ccc(Cl)cc2Cl)CC1 (stereo not drawn)	?	?	11µM*	?	16µM*	·
Cc1ccc(-n2c(C)c3c(C)nnc(C)c3c2C)cc1C	-2%	?	-23%	15µM*	15µM*	4%
O=C(Nc1ccc(N2CCN(C(=O)c3ccco3)CC2)cc1)C(c1ccccc1)c1ccccc1	-4%	10	19%	16µM*	21µM*	7%
Oc1ccc(N=Nc2ccc3c(c2)OCCO3)c(O)c1	-17%	-13	-43%	?	?	11%
O=C1c2oc3ccccc3c(=O)c2C(c2cccs2)N1CCCN1CCOCC1 (stereo not drawn)	6%	6	-22%	-27%	18µM*	2%
COc1ccc(-n2c(CCc3ccccc3)nnc2SCC(=O)c2ccccc2)cc1	-8%	-80*	3%	?	?	3%
Cc1cccc(N2CCN(C(=O)c3cccc(-n4c(C)nc5cccnc54)c3)CC2C)c1 (stereo not drawn)	-27%	·	-30%	6.5µM*	8.2µM*	6%
CCCCOc1ccc(C(=O)Nc2ccc(N3CCN(C(C)=O)CC3)cc2)cc1	1%	8	0%	?	-11%	7%
CCOc1ccc2noc3c2c1C(=O)c1ccccc1-3	?	9	-64%	-8%	6%	5%
O=C(NC1CC(=O)N(c2cccc(F)c2)C1)c1ccc(S(=O)(=O)N2CCCC2)cc1 (stereo not drawn)	-18%	·	-13%	?	?	3%
CN(C(=O)c1ccc2c(Cl)c3c(nc2c1)CCC3)c1ccccc1F	?	·	-62%	29µM*	-17%	9%
CCOc1ccc(N(Cc2cc3cc(C)ccc3[nH]c2=O)C(=O)COC)cc1	-4%	-16	2%	-8%	?	·

Compound activity deposited in PubChem by National Center for Advancing Translational Sciences (NCATS).
